Each structure is given as a SMILES string. About 83,000 compounds went through this panel and 20% of them were active in at least one assay; those are over-represented in the sample as a whole.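 For each line, cells grew in 96-well plates with the test compound present at a single concentration for 48 hours.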 Active and inactive are the calls of the source. The calls were made as follows: active = growth percent below 10; inactive = the rest.

In one assay the test system is K-562 leukemia. As to the kind of experiment: NCI-60 one-dose screen, 48 h (100 = growth as untreated, 0 = no growth, -100 = all killed). The following applies: 10 µM unless noted.
On to `COc1ccc(-c2nc3ccc(-c4nc5ccc(N6CCN(c7ccncc7)CC6)cc5[nH]4)cc3[nH]2)cc1OC`, for which the growth is 29.5% (inactive).

Take `O=C1/C(=C/c2cn(-c3ccccc3)nc2-c2ccccc2)SC(=S)N1CCc1ccccc1`: the growth is 108% (inactive). On to `CCCN1CCN(c2ccc3nc(-c4ccc5nc(-c6ccc(OCC)cc6)[nH]c5c4)[nH]c3c2)CC1`, for which the growth is -47.4% (active). `COc1cccc(-c2nc3sccn3c2-c2ccnc(NCCCNS(=O)(=O)c3cccc(F)c3)c2)c1`: the growth was 11.4% (inactive). `Cn1c(=O)c2c(nc3n(-c4ccc(Cl)cc4Cl)c(Sc4nc(-c5ccccc5)c(C#N)c(=O)[nH]4)cn23)n(C)c1=O`: the growth is 84% (inactive). With `O=C(/C=C/c1ccccc1)c1ccc(O)c(CN2CCN(c3cc4c(cc3F)c(=O)c(C(=O)O)cn4C3CC3)CC2)c1`, the growth was 16.7% (inactive). Same read-out and setting: the result for `C=CC(=O)Nc1cccc(-c2nc(SC)nc(Nc3ccccc3OC)c2C#N)c1` reads 8.6% (active); that for `COc1cccc(-c2nc3sccn3c2-c2ccnc(NCCNS(=O)(=O)c3ccc(F)cc3)c2)c1`, 13.4% (inactive). The same measure, in the same setting: next, `COc1cc2nc(N3CCCC3)nc(NCc3ccccc3)c2cc1OC`: 1.41% (active); `N#Cc1c(-c2ccc(Cl)cc2)nc(N/N=C/c2cccc(Br)c2)nc1N1CCOCC1`: 12.6% (inactive). Regarding `CSc1nc(-c2cccc(NC(=O)CCl)c2)c(C#N)c(=O)n1C`, the growth is 11.4% (inactive). Regarding `C=CC(=O)Nc1cccc(-c2nc(SC)nc(NCCc3ccc(OC)c(OC)c3)c2C#N)c1`, the growth was 31.2% (inactive). For the molecule `O=C(/C=C/c1cccc([N+](=O)[O-])c1)c1ccc(O)c(CN2CCN(c3cc4c(cc3F)c(=O)c(C(=O)O)cn4C3CC3)CC2)c1`, the growth was 6.49% (active). On to `COc1cc(/C=C/C(=O)c2ccc(O)c(CN3CCN(c4cc5c(cc4F)c(=O)c(C(=O)O)cn5C4CC4)CC3)c2)cc(OC)c1OC`, for which the growth is 10.6% (inactive). Still for that read-out and setting: the result for `CC(C)(O)c1cn(CCCCN2C(=O)C(=O)c3ccccc32)nn1` reads 94.3% (inactive); that for `COC(=O)[C@]12CCC(C)(C)C[C@H]1[C@H]1C(=O)C[C@@H]3[C@@]4(C)c5c([nH]c6ccccc6c5=O)C(C)(C)[C@@H]4CC[C@@]3(C)[C@]1(C)CC2`, 18.9% (inactive). With `N=C(N)c1ccc(-c2ccc(-c3ccc4ccccc4c3)s2)s1`, the growth is -47.2% (active). For `C=CC(=O)Nc1cccc(-c2nc(SC)nc(NCCN3CCOCC3)c2C#N)c1`, the growth was 87.7% (inactive). With `COc1cc(C=Nc2oc(-c3ccccc3)c(-c3ccccc3)c2C#N)cc(CN2CCCCC2)c1O`, the growth is 102% (inactive). As to `CC1=NN(c2nc(-c3ccc(Cl)cc3)c(C#N)c(N3CCOCC3)n2)C(=O)C1`, the growth is 101% (inactive).

Consider `COc1cccc(Nc2nc(SC)nc(-c3cccc([N+](=O)[O-])c3)c2C#N)c1`, for which the growth was 85.4% (inactive). As for `CSc1nc(NCCO)c(C#N)c(-c2cccc([N+](=O)[O-])c2)n1`, the growth was 90.8% (inactive). Still for that read-out and setting: next, `Cn1c(O)c(N=NC(=O)c2cc(-c3ccccc3)on2)c2ccccc21`: 116% (inactive); `CSc1nc(Nc2cccc(NC(=O)/C(C#N)=C/c3c(Cl)cccc3Cl)c2)c(C#N)c(-c2cccc([N+](=O)[O-])c2)n1`: 20.4% (inactive); `COc1ccc(-c2nc3ccc(-c4nc5ccc(N6CCN(c7ccccc7)CC6)cc5[nH]4)cc3[nH]2)cc1OC`: -31.7% (active). For `O=C(N=Nc1c(O)[nH]c2ccccc12)c1cc(-c2ccccc2)on1`, the growth was 104% (inactive). Take `O=C1CC(=NCC(=O)n2c(-c3ccccc3)nc3ccccc32)NN1`: the growth is 111% (inactive).

The subject of a further assay is MALME-3M melanoma. Described as above. As to conditions: 10 µM unless noted.
For the molecule `C=C(C)[C@@H]1CC[C@]2(C(=O)OC)CC[C@]3(C)[C@H](CC[C@@H]4[C@@]5(C)C/C(=C/c6cccc(I)c6)C(=O)C(C)(C)[C@@H]5CC[C@]43C)[C@@H]12`, the growth was 91.6% (inactive).

For `N#Cc1c(-c2ccc(Cl)cc2)nc(NN=Cc2ccco2)nc1N1CCOCC1`, the growth was 42.4% (inactive).

Consider `C=CC(=O)Nc1cccc(Nc2nc(SC)nc(-c3cccc([N+](=O)[O-])c3)c2C#N)c1`, for which the growth is 14.9% (inactive). Turning to `COc1ccc(/C=C/C(=O)c2ccc(O)c(CN3CCN(c4cc5c(cc4F)c(=O)c(C(=O)O)cn5C4CC4)CC3)c2)cc1`, the growth is 30.4% (inactive). Regarding `COc1cc2nc(N3CCCC3)nc(Nc3ccccc3)c2cc1OC`, the growth is -85.9% (active). Regarding `COc1cccc(-c2nc3sccn3c2-c2ccnc(NCCNS(=O)(=O)c3ccccc3)c2)c1`, the growth is 43.1% (inactive).

With `COc1cc(/C=C/C(=O)c2c(C)oc3nc[nH]c(=O)c23)cc(OC)c1OC`, the growth was 88.1% (inactive). In the case of `C=C(C)[C@@H]1CC[C@]2(C(=O)OC)CC[C@]3(C)[C@H](CC[C@@H]4[C@@]5(C)C/C(=C/c6ccc(OC)cc6)C(=O)C(C)(C)[C@@H]5CC[C@]43C)[C@@H]12`, the growth is 99.7% (inactive). On to `O=S(=O)(Nc1ccc(I)cc1F)c1ccc(-c2cnc(C3CC3)o2)cc1`, for which the growth was 50.9% (inactive). For the molecule `COc1cc2nc(N3CCCC3)nc(NCCc3ccccc3)c2cc1OC`, the growth was 82.1% (inactive). For the molecule `COc1ccc(Nc2nc(SC)nc(-c3cccc([N+](=O)[O-])c3)c2C#N)cc1`, the growth was 61.7% (inactive). As to `COc1cc(CNc2oc(-c3ccccc3)c(-c3ccccc3)c2C#N)cc(CN2CCN(C)CC2)c1O`, the growth was 20.6% (inactive). Same read-out and setting: next, `COc1ccc(-c2nc3ccc(-c4nc5ccc(N6CCN(c7ccncc7)CC6)cc5[nH]4)cc3[nH]2)cc1OC`: -25% (active).

For the molecule `O=C1/C(=C/c2cn(-c3ccccc3)nc2-c2ccccc2)SC(=S)N1CCc1ccccc1`, the growth was 104% (inactive). On to `CCCN1CCN(c2ccc3nc(-c4ccc5nc(-c6ccc(OCC)cc6)[nH]c5c4)[nH]c3c2)CC1`, for which the growth was 0.636% (active).

As to `COc1cccc(-c2nc3sccn3c2-c2ccnc(NCCCNS(=O)(=O)c3cccc(F)c3)c2)c1`, the growth was 28.1% (inactive). `Cn1c(=O)c2c(nc3n(-c4ccc(Cl)cc4Cl)c(Sc4nc(-c5ccccc5)c(C#N)c(=O)[nH]4)cn23)n(C)c1=O`: the growth is 45.2% (inactive). Consider `O=C(/C=C/c1ccccc1)c1ccc(O)c(CN2CCN(c3cc4c(cc3F)c(=O)c(C(=O)O)cn4C3CC3)CC2)c1`, for which the growth is 18.9% (inactive). Take `C=CC(=O)Nc1cccc(-c2nc(SC)nc(Nc3ccccc3OC)c2C#N)c1`: the growth is -10.4% (active). As for `COc1cccc(-c2nc3sccn3c2-c2ccnc(NCCNS(=O)(=O)c3ccc(F)cc3)c2)c1`, the growth is 42.7% (inactive). For `COc1cc2nc(N3CCCC3)nc(NCc3ccccc3)c2cc1OC`, the growth was 41.2% (inactive). `N#Cc1c(-c2ccc(Cl)cc2)nc(N/N=C/c2cccc(Br)c2)nc1N1CCOCC1`: the growth was 133% (inactive). Regarding `CSc1nc(-c2cccc(NC(=O)CCl)c2)c(C#N)c(=O)n1C`, the growth is -72.6% (active). Still for that read-out and setting: the result for `C=CC(=O)Nc1cccc(-c2nc(SC)nc(NCCc3ccc(OC)c(OC)c3)c2C#N)c1` reads 54.8% (inactive); that for `O=C(/C=C/c1cccc([N+](=O)[O-])c1)c1ccc(O)c(CN2CCN(c3cc4c(cc3F)c(=O)c(C(=O)O)cn4C3CC3)CC2)c1`, 78.2% (inactive); that for `COc1cc(/C=C/C(=O)c2ccc(O)c(CN3CCN(c4cc5c(cc4F)c(=O)c(C(=O)O)cn5C4CC4)CC3)c2)cc(OC)c1OC`, 74.3% (inactive). Still for that read-out and setting: the result for `CC(C)(O)c1cn(CCCCN2C(=O)C(=O)c3ccccc32)nn1` reads 105% (inactive).

Regarding `COC(=O)[C@]12CCC(C)(C)C[C@H]1[C@H]1C(=O)C[C@@H]3[C@@]4(C)c5c([nH]c6ccccc6c5=O)C(C)(C)[C@@H]4CC[C@@]3(C)[C@]1(C)CC2`, the growth was 88.1% (inactive).

With `N=C(N)c1ccc(-c2ccc(-c3ccc4ccccc4c3)s2)s1`, the growth is 85.9% (inactive). The same measure, in the same setting: next, `C=CC(=O)Nc1cccc(-c2nc(SC)nc(NCCN3CCOCC3)c2C#N)c1`: 89.6% (inactive); `COc1cc(C=Nc2oc(-c3ccccc3)c(-c3ccccc3)c2C#N)cc(CN2CCCCC2)c1O`: 110% (inactive). Regarding `CC1=NN(c2nc(-c3ccc(Cl)cc3)c(C#N)c(N3CCOCC3)n2)C(=O)C1`, the growth was 42% (inactive). Turning to `COc1cccc(Nc2nc(SC)nc(-c3cccc([N+](=O)[O-])c3)c2C#N)c1`, the growth was 72.7% (inactive). For the molecule `CSc1nc(NCCO)c(C#N)c(-c2cccc([N+](=O)[O-])c2)n1`, the growth is 111% (inactive). Consider `Cn1c(O)c(N=NC(=O)c2cc(-c3ccccc3)on2)c2ccccc21`, for which the growth is 88.7% (inactive). As to `CSc1nc(Nc2cccc(NC(=O)/C(C#N)=C/c3c(Cl)cccc3Cl)c2)c(C#N)c(-c2cccc([N+](=O)[O-])c2)n1`, the growth is 96.5% (inactive). Consider `COc1ccc(-c2nc3ccc(-c4nc5ccc(N6CCN(c7ccccc7)CC6)cc5[nH]4)cc3[nH]2)cc1OC`, for which the growth was -63.8% (active). Same read-out and setting: next, `O=C(N=Nc1c(O)[nH]c2ccccc12)c1cc(-c2ccccc2)on1`: 100% (inactive). For the molecule `O=C1CC(=NCC(=O)n2c(-c3ccccc3)nc3ccccc32)NN1`, the growth is 111% (inactive).

Source of the values: PubChem BioAssay (NCI).
